Experimental data: the supplement of paper PMC6555819

Experiments:
Assay in all cases: PBM binding z-score (relative to random genomic background probes); higher = stronger binding; sequences stand for … in GC…GCGATTGACAGCGTAGAATGAAGG
[1] = system: RARb homodimer (NR concentration 270 nM)
Method in brief: (§1)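 Binding z-scores take random background probes as their reference. They come from custom Agilent 4×180K protein-binding microarrays incubated 1 h with ligand-free nuclear receptor dimers, with antibodies against each partner (one per run) detecting binding. Scanned fluorescence was regression-normalized.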

[2] = system: RARg:RXRa (NR concentration 270 nM, RXRa partner concentration 90 nM)
Method in brief: as §1

[3] = system: RARg homodimer (NR concentration 270 nM)
Method in brief: as §1

[4] = system: RXRa DBDmut IVT, anti-RXR (DBD mutation: RXRa K156A/R161A, NR concentration 90 nM)
Method in brief: as §1

[5] = system: RXRa homodimer (NR concentration 180 nM)
Method in brief: as §1

[6] = system: THRa:RXRa (NR concentration 90 nM, RXRa partner concentration 90 nM)
Method in brief: as §1

[7] = system: THRa homodimer (NR concentration 90 nM)
Method in brief: as §1

[8] = system: VDR:RXRa (NR concentration 270 nM, RXRa partner concentration 90 nM)
Method in brief: as §1

[9] = system: VDR homodimer (NR concentration 270 nM)
Method in brief: as §1

| Sequence | PBM binding z-score [1] | PBM binding z-score [2] | PBM binding z-score [3] | PBM binding z-score [4] | PBM binding z-score [5] | PBM binding z-score [6] | PBM binding z-score [7] | PBM binding z-score [8] | PBM binding z-score [9] |
| --- | --- | --- | --- | --- | --- | --- | --- | --- | --- |
| CTACCAAGGTGAACAAGGTCGTTCATTACTATTC | 2.93 | 2.18 | 1.75 | 2.32 | 2.27 | 3.56 | 2.2 | 6.53 | 3.38 |
| TTACCAAGTTGAAAGGTCGTTGATGCACGCCTTG | 2.1 | 2.9 | 1.34 | 1.31 | 4.21 | 1.92 | -0.189 | 2.65 | 1.58 |
| GCTATTAGTTGAAGGGGCAACCGAATGATTCTCG | 0.855 | 0.206 | 0.529 | 0.928 | 0.206 | 0.0187 | -0.194 | -0.246 | 0.212 |
| TGAATGTGGTTATAAGATCAGGGAACGTTGCAAA | 0.38 | 0.101 | 0.404 | -0.35 | 0.0364 | 0.133 | 0.0859 | 0.157 | 0.37 |
| CCGACTGGGGCAGAAAGGTTACAATACCATCCGG | 1.83 | 1.59 | 1.25 | -0.65 | 1.75 | 0.907 | -0.555 | 1 | 0.0532 |
| ACTAGCAGGCAAAGTTTGGGTCACTCAAACAAAG | 1.61 | 0.87 | 0.559 | -0.386 | 0.711 | 2.14 | 0.949 | 0.478 | 0.233 |
| CGTCCAAGGTCATAGGAGCTCAGTGAAGACAGAT | 3.58 | 5.66 | 5.78 | 3.96 | 5.68 | 4.03 | 2.37 | 4.11 | 2.47 |
| ACAGACAGGTGATGAAGGTCACTCAGGCTATCAT | 3.75 | 3.15 | 2.94 | 0.355 | 2.67 | 2.81 | 0.677 | 4.67 | 1.51 |
| TCAGACTGGTGAAGGTAACTCAGGTACGCAGTCG | -0.0938 | -0.218 | -0.262 | 0.596 | 0.463 | 0.985 | 0.0816 | 0.31 | -0.271 |
| TCTCGTAGGACACGAAGGTCAGAGCTTTCCAGAG | 3.42 | 2.46 | 2.96 | 0.604 | 1.63 | 1.98 | 0.187 | 1.71 | 0.463 |
| CGAACTAGGTCATCCACGACAGTGAATACATTGA | 2.85 | 3.96 | 4.77 | 2.28 | 2.9 | 2.79 | 1.22 | 2.18 | 1.44 |
| GCTAGTTGGTCAGTAACAGGTCACACACCGGTCG | 3.38 | 2.86 | 2.06 | 0.0356 | 2.11 | 2.13 | 1.06 | 1.68 | 0.753 |
| CCTACTGGGCCAACGTCATTGATCAGTCAAAGCA | 0.446 | -0.195 | -0.0642 | -0.651 | -0.328 | -0.204 | -0.526 | -0.476 | -0.545 |
| CCTGCTAGGTCGATGGTCAGCTAAAGCAGCTCGC | 0.8 | 0.222 | 0.416 | 0.224 | -0.11 | 0.103 | -0.265 | -0.292 | -0.719 |
| ATCACTAGGTAAGACTCAGTTCAGTGAAGAACGC | 0.405 | 0.282 | 0.333 | 0.204 | -0.0584 | 0.526 | 0.536 | 0.53 | 1.28 |
| ACTATTAGTTGACTTAGGGCAACAGATACGACGC | 0.775 | 0.939 | 1.03 | 0.406 | 0.426 | 1.48 | 0.0505 | 0.323 | 0.162 |
| CGTCCAAGGACAAAGGTCAGTGAAGAGATGACGG | 4.61 | 5.3 | 4.95 | 1.31 | 4.03 | 4 | 1.15 | 2.64 | 0.88 |
| ATCTCTAGGTAAAAGTTCGGTGAATCCCGAGGAT | 0.446 | 0.536 | 0.526 | 0.2 | 0.463 | 0.583 | 0.177 | 0.449 | 0.68 |
| CGTCCAAGGTCAAGTTCAGTGAAAGAGACTCGAA | 4.68 | 6.6 | 7.17 | 4.31 | 6.26 | 3.99 | 2.87 | 4.91 | 4.75 |
| CAGCCTATGTCAGGGCCAGTATAGGAGGAACGTT | 0.243 | 0.116 | 0.219 | -0.685 | -0.248 | -0.329 | -0.168 | -0.493 | -0.529 |
| CCTAGTTGGTCAGGAGGTCGCACACCGGATATGA | 2.18 | 2.4 | 1.98 | -0.149 | 1.86 | 1.66 | 0.99 | 1.41 | 1.59 |
| TCATCTAGGTAAAGGTGAAAGTCGAACGATATGA | 1.65 | 1.58 | 1.28 | 0.923 | 2.08 | 1.75 | 0.0366 | 0.95 | 0.215 |
| GATACAGGGTCAAGGCCAGTGTACGCGTATTGAT | 3.55 | 5.61 | 5.38 | 2.22 | 6.4 | 3.55 | 1.08 | 4.28 | 2.13 |
| CAAACTAGCTCAAGAGGTCAAAGTCCGCTTCCCG | 4.52 | 4.96 | 4.04 | 2.4 | 5.51 | 3.66 | 1.72 | 4.96 | 3.55 |
| TAGTCTAGGTCATGCGGGCCAGTATAGTGTCGGC | 3.13 | 3.77 | 4.69 | 0.748 | 3.08 | 3.29 | 1.67 | 2.86 | 0.86 |
| CTACCAAGGTGAAAAAGGTCGTTGATTACTATTC | 2.39 | 2.01 | 1.33 | 1.01 | 2.21 | 2.42 | 0.518 | 4.09 | 1.4 |

| Sequence | PBM binding z-score [1] | PBM binding z-score [2] | PBM binding z-score [3] | PBM binding z-score [4] | PBM binding z-score [5] | PBM binding z-score [6] | PBM binding z-score [7] | PBM binding z-score [8] | PBM binding z-score [9] |
| --- | --- | --- | --- | --- | --- | --- | --- | --- | --- |
| AGTCAAAGTTCACTAGGTACCGTAAGATTCAGCT | 3.6 | 4.92 | 5.92 | 4.36 | 3.75 | 1.65 | -0.132 | 4.35 | 3.97 |
| ATATGTAGGTTAAGGGTGATTCAGGTTGGTTCGC | 1.8 | 1.14 | 1.06 | 0.792 | 1.62 | 1.56 | 1.39 | 1.68 | 1.41 |
| CCTTTCGGGTCAAGGTTATAGCACGGGTGGTACG | 3.76 | 5.07 | 5.07 | 2.03 | 5.56 | 3.97 | 3.16 | 3.79 | 1.97 |
| CGAAATAGGTCATCCAGGACAGTGAATACATTGA | 3.71 | 5.08 | 4.84 | 2.26 | 4.96 | 3.96 | 1.19 | 5.63 | 1.92 |
| CCTATTAGTTGGCCATAAGGGCAACCGAAGCTCG | 1.46 | 0.564 | 0.624 | 0.223 | 0.155 | 1.3 | 0.895 | 0.196 | 0.172 |
| TCTAGGAGGCCAGAGGGTCACTCAAGAGGTACGG | 3.01 | 3.09 | 2.32 | 0.451 | 2.66 | 1.7 | 0.0241 | 1.68 | 0.313 |
| CCGGCTAGGTCAATGGTCAGCTAAAGCAGCTCGC | 3.19 | 3.59 | 4.45 | 1.33 | 2.4 | 2.16 | 0.768 | 0.907 | 0.413 |
| CGTCCAAGGTCAGAGAGGTCAGTGAGTGCCGAGT | 5.29 | 6.35 | 7.09 | 3.37 | 5.51 | 4.37 | 3.07 | 7.44 | 6.07 |
| CCTATTAGTGGACCATAAGGGCAACCGAAGCTCG | 1.53 | 0.433 | 0.657 | 0.115 | 0.31 | 1.38 | 0.862 | 0.134 | 0.415 |
| CCTACTGTGCCACGAAAGGTCATTGATTCAGTGA | 4.67 | 4.41 | 3.73 | 1.43 | 4.76 | 3.46 | 1.67 | – | 2.34 |
| TCATTTAGGTAAAGGTGAAAGTCGAACGATATGA | 1.52 | 1.74 | 1.44 | 0.874 | 2.07 | 2.01 | 0.0517 | 1.23 | 0.0443 |
| GGAACGAGGGCAAGTTGACAGCAGAGTTTGATGG | 1.76 | 1.71 | 2.41 | 2.46 | 1.16 | 1.17 | -0.0541 | 0.799 | 1.42 |
| CCTTACGGGTCACGAGGTTATTGCACGACGAGCG | 4.19 | 6.12 | 5.46 | 1.83 | 7.15 | 3.67 | 1.4 | 5.3 | 2.55 |
| CAAACTAGGTCTAGAGGTCAAAGTCCGCTTCCCG | 4.55 | 5.26 | 4.46 | 1.89 | 5.98 | 3.8 | 1.56 | 4.93 | 4.46 |
| ACTAGCAGGCCGAGGGTCACTCAAGATTAGTCCG | 2.43 | 2.41 | 2.14 | 0.267 | 2.49 | 1.91 | -0.126 | 1.52 | 0.527 |
| GCATATAGGTAATACGAGGTGAAAGTCCGATTGT | 0.883 | 0.378 | 0.419 | 0.527 | 0.781 | 4.46 | 1.41 | 0.598 | -0.0522 |
| TTACAAAGGTGAAGGTCGTTGATCCCTCTGTAGA | 2.91 | 3.09 | 2.66 | 0.165 | 3.13 | 2.1 | 0.228 | 2.19 | 1.08 |
| AGAATGAGGTTAAGATCAGGCAAACAGAATACAT | 0.764 | 2.13 | 1.63 | 0.944 | 2.49 | 2.86 | 0.441 | 1.23 | 0.247 |
| CGAACTAGGTCAAGGACAGTGGATCTCCGCACGC | 3.1 | 3.74 | 4.5 | 1.34 | 2.41 | 3.05 | 2 | 1.22 | 0.315 |
| GCTAGTTGGTCAGTAAAAGGTCGCACACCGGTCG | 2.98 | 2.68 | 1.8 | 0.145 | 1.95 | 1.61 | 0.192 | 1.39 | 0.447 |
| GGAACGAGGGCATTCGATTTGATAGCATGGCGAT | 0.884 | 1.28 | 1.49 | 3.11 | 1.01 | 1.09 | -0.234 | – | 1.9 |
| GCTTGTAGATCAAGGTTAAGAAAGACTAAGCTAA | 0.0928 | 0.389 | 0.229 | -0.146 | 0.904 | 1.14 | -0.422 | 0.156 | -0.377 |
| ATCGAAAGGTCGAGGTGAGGATAGAGAAAGGGAA | 3.07 | 4.35 | 4.28 | 0.642 | 4.31 | 3.87 | 1.64 | 2.63 | 0.466 |
| GCTCGGAGTACAAGGTCAGAGCTTTGTCCGTAGA | 2.65 | 2.42 | 2.48 | 1.1 | 2.11 | 2.63 | 1.23 | 1.48 | 0.858 |
| CCGACTGGGGCAAAGGTTCCCATACTCAGTACGA | 0.64 | 0.839 | 0.494 | -0.0939 | 0.724 | -0.141 | -0.168 | -0.179 | -0.00727 |
| ATATGTAAGTTATCGGGTCATTCAGTTTGCGCAT | 2.48 | 2.12 | 1.48 | 1.61 | 2.59 | 3.24 | 2.84 | 4.93 | 3.74 |
